Test systems include SR leukemia; RPMI-8226 leukemia; OVCAR-8 ovarian; OVCAR-5 ovarian; OVCAR-4 ovarian; SK-OV-3 ovarian; IGROV1 ovarian; OVCAR-3 ovarian; HS 578T breast; NCI/ADR-RES ovarian.
Holding throughout (assay): NCI-60 one-dose screen, 48 h (100 = growth as untreated, 0 = no growth, -100 = all killed)
Common to all, as to details: 10 µM unless noted

The panel holds about 83,000 compounds, 20% with a hit somewhere; the sample as a whole holds those more often.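 Growth was measured after 48 h exposure to one concentration of compound in 96-well plates. Values under 10 count as active.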 A number with no mark means an inactive call. Calls of active or inactive are those of the source.

As to `CCn1cnc(C[C@H](NC(=O)[C@H](CCCCNC(=O)Nc2cc(C(F)(F)F)cc(C(F)(F)F)c2)NC(=O)Nc2cc(C(F)(F)F)cc(C(F)(F)F)c2)C(=O)OC)c1`, the growth in the assay on SR leukemia is -29% [100 µM] (active); in the assay with RPMI-8226 leukemia, -42.4% [100 µM] (active); in the assay with OVCAR-8 ovarian it was -9.32% [100 µM] (active); with OVCAR-5 ovarian it was -67.9% [100 µM] (active); with OVCAR-4 ovarian it was -17.2% [100 µM] (active); in the assay on SK-OV-3 ovarian it was -23.7% [100 µM] (active). In addition, the growth with IGROV1 ovarian is -23.5% [100 µM] (active); with OVCAR-3 ovarian, -90.2% [100 µM] (active); in the assay with HS 578T breast it was -7.06% [100 µM] (active); in the assay on NCI/ADR-RES ovarian, 51.5% [100 µM].

For `O=Cc1ncc(-c2ccc(C(F)(F)F)cc2)c(NC2CCCCCC2)n1`, the growth with SR leukemia is -29.1% [100 µM] (active); in the assay on RPMI-8226 leukemia, -35.1% [100 µM] (active); in the assay with OVCAR-8 ovarian it was -68.2% [100 µM] (active); in the assay with OVCAR-5 ovarian it was -91.8% [100 µM] (active); in the assay with OVCAR-4 ovarian, -73.8% [100 µM] (active); in the assay with SK-OV-3 ovarian, -13.7% [100 µM] (active). For the same molecule, the growth with IGROV1 ovarian is -68.3% [100 µM] (active); in the assay with OVCAR-3 ovarian it was -94.5% [100 µM] (active); in the assay with HS 578T breast, -39.1% [100 µM] (active); with NCI/ADR-RES ovarian, -69.8% [100 µM] (active).

Turning to `COC(=O)[C@H](Cc1cn(C)cn1)NC(=O)[C@H](C)NC(=O)Nc1cc(C(F)(F)F)cc(C(F)(F)F)c1`, the growth is -31.1% [100 µM] (active) with SR leukemia; -31.7% [100 µM] (active) with RPMI-8226 leukemia; -68.1% [100 µM] (active) with OVCAR-8 ovarian; -43.8% [100 µM] (active) in the assay on OVCAR-5 ovarian; -58.3% [100 µM] (active) in the assay on OVCAR-4 ovarian; -97.5% [100 µM] (active) with SK-OV-3 ovarian. Also, the growth with IGROV1 ovarian is -54% [100 µM] (active); in the assay on OVCAR-3 ovarian it was -89.4% [100 µM] (active); in the assay on HS 578T breast it was -1.05% [100 µM] (active); with NCI/ADR-RES ovarian, 79.3% [100 µM].

`Cc1ccc2nc3c(n2c1)C(=O)C(=O)c1ccccc1-3`: the growth was -44.5% (active) in the assay with SR leukemia; -51.9% (active) with RPMI-8226 leukemia; -68.1% (active) in the assay with OVCAR-8 ovarian; -74% (active) with OVCAR-5 ovarian; -98.4% (active) with OVCAR-4 ovarian; -90.9% (active) with SK-OV-3 ovarian. The growth in the assay on IGROV1 ovarian was -49.1% (active); with OVCAR-3 ovarian, -82.5% (active); in the assay with HS 578T breast, -15.6% (active); in the assay on NCI/ADR-RES ovarian it was -3.7% (active).

`CCOc1cc(/C=C/C(=O)CC(=O)/C=C/c2ccc(OC(=O)CNc3nc4ccc(OC)cc4s3)c(OCC)c2)ccc1OC(=O)CNc1nc2ccc(OC)cc2s1`: the growth with SR leukemia was -27.3% (active); in the assay with RPMI-8226 leukemia it was -27.2% (active); in the assay on OVCAR-8 ovarian, 28.6%; with OVCAR-5 ovarian, 99%; with OVCAR-4 ovarian it was 69.5%; in the assay with SK-OV-3 ovarian, 89.5%. For the same molecule, the growth with IGROV1 ovarian was -26.5% (active); in the assay on OVCAR-3 ovarian it was 77.8%; in the assay on HS 578T breast, 23%; in the assay with NCI/ADR-RES ovarian, 82.3%.

As to `Cc1cc(C)c(C(=O)c2cccs2)c(C)c1`, the growth is 86.1% in the assay with SR leukemia; 98.1% in the assay on RPMI-8226 leukemia; 106% with OVCAR-8 ovarian; 98.1% in the assay on OVCAR-5 ovarian; 109% in the assay with OVCAR-4 ovarian; 101% in the assay on SK-OV-3 ovarian. Also, the growth in the assay on IGROV1 ovarian was 97.7%; in the assay with OVCAR-3 ovarian, 113%; in the assay on HS 578T breast, 109%; in the assay on NCI/ADR-RES ovarian, 105%.

With `COc1ccc2c(c1)CC[C@@H]1[C@@H]2CC[C@]2(C)[C@@H](O)C(=O)C[C@@H]12`, the growth was 84.2% in the assay with SR leukemia; 103% in the assay on RPMI-8226 leukemia; 101% with OVCAR-8 ovarian; 95.8% with OVCAR-5 ovarian; 107% with OVCAR-4 ovarian; 120% in the assay with SK-OV-3 ovarian. Also, the growth in the assay on IGROV1 ovarian is 115%; in the assay on OVCAR-3 ovarian, 106%; in the assay with HS 578T breast it was 100%; in the assay with NCI/ADR-RES ovarian, 105%.

As to `C[C@]12CCC(=O)C=C1CC[C@H]1[C@@H]3C[C@@H](O)[C@](O)(C(=O)CO)[C@@]3(C)C[C@H](O)[C@@]12F`, the growth in the assay with SR leukemia is 96.3%; in the assay on RPMI-8226 leukemia it was 67.1%; in the assay on OVCAR-8 ovarian, 92.8%; in the assay on OVCAR-5 ovarian, 86.7%; with OVCAR-4 ovarian, 95.7%; in the assay on SK-OV-3 ovarian, 72.4%. For the same molecule, the growth with IGROV1 ovarian is 97.6%; in the assay with OVCAR-3 ovarian it was 105%; in the assay on HS 578T breast it was 115%; in the assay on NCI/ADR-RES ovarian, 95.4%.

On to `CCCCCCCCCCNCCSS(=O)(=O)O`, for which the growth is 52.1% with SR leukemia; 98.2% in the assay on RPMI-8226 leukemia; 65.9% in the assay on OVCAR-8 ovarian; 103% in the assay with OVCAR-5 ovarian; 102% in the assay on OVCAR-4 ovarian; 84.8% in the assay on SK-OV-3 ovarian. Also, the growth was 91.2% with IGROV1 ovarian, 72.3% with OVCAR-3 ovarian, 52.1% in the assay with HS 578T breast and 83.7% with NCI/ADR-RES ovarian.

Turning to `COc1ccc(C2CC(c3ccc(Nc4ccnc5cc(Cl)ccc45)cc3)=NN2C(C)=O)cc1` (centres undefined), the growth was -9.45% (active) with SR leukemia; 33.8% with RPMI-8226 leukemia; 72.8% with OVCAR-8 ovarian; 94.2% in the assay on OVCAR-5 ovarian; 59% in the assay on OVCAR-4 ovarian; 101% in the assay with SK-OV-3 ovarian. For the same molecule, the growth was 74.4% in the assay with IGROV1 ovarian, 64.2% with OVCAR-3 ovarian, 62.7% with HS 578T breast and 67.7% in the assay on NCI/ADR-RES ovarian.

For `C/C(=C\CCc1ccoc1)CC/C=C(\C)CCCN1CCOCC1`, the growth in the assay with SR leukemia is 21%; with RPMI-8226 leukemia it was 20.8%; in the assay on OVCAR-8 ovarian, 71.5%; in the assay with OVCAR-5 ovarian it was 63%; in the assay on OVCAR-4 ovarian, 58.3%; with SK-OV-3 ovarian, 74.4%. Besides, the growth with IGROV1 ovarian is 71.3%; with OVCAR-3 ovarian, 51.8%; in the assay on HS 578T breast, 69.9%; in the assay with NCI/ADR-RES ovarian, 74.5%.

Regarding `CCCCCc1c(C)[nH]c(/C=C2\N=C(c3ccc[nH]3)C=C2Oc2ccccc2)c1C`, the growth in the assay with SR leukemia was 8.8% [100 µM] (active); with RPMI-8226 leukemia it was -31.5% [100 µM] (active); with OVCAR-8 ovarian, -90.2% [100 µM] (active); with OVCAR-5 ovarian it was -99.8% [100 µM] (active); in the assay on OVCAR-4 ovarian it was -74.7% [100 µM] (active); in the assay with SK-OV-3 ovarian it was -54.7% [100 µM] (active). Besides, the growth in the assay on IGROV1 ovarian was -31.6% [100 µM] (active); in the assay on OVCAR-3 ovarian, -93.4% [100 µM] (active); in the assay on HS 578T breast it was -7.4% [100 µM] (active); in the assay on NCI/ADR-RES ovarian it was -77.1% [100 µM] (active).

Take `O=C(CNC(=O)c1cccc2ccccc12)Nc1ccccc1Oc1ccc(O)cc1`: the growth in the assay with SR leukemia is 30.4% [5 µM]; in the assay on RPMI-8226 leukemia, 24.2% [5 µM]; with OVCAR-8 ovarian it was 28.4% [5 µM]; with OVCAR-5 ovarian it was 40.3% [5 µM]; in the assay with OVCAR-4 ovarian, 70.4% [5 µM]; in the assay with SK-OV-3 ovarian, 28.9% [5 µM]. The values for the growth with IGROV1 ovarian, in the assay on OVCAR-3 ovarian and in the assay on NCI/ADR-RES ovarian were 38% [5 µM], -6.31% [5 µM] (active) and 23.5% [5 µM], respectively.
